Results published in the supplement of paper PMC13392028.
In all, about 4,100 sequences were measured (“RBNS R-value (6-mer enrichment in protein-bound RNA vs input library)”: median about 0.99, highest 2% from about 1.4 on). The sample holds the highest values, similar sequences and a random draw of the others, so the mix is not that of the screen.

System: PfIESI-1 RRM domain (Plasmodium falciparum ortholog aa 875-1232, GST fusion)
Test: RBNS R-value (6-mer enrichment in protein-bound RNA vs input library) (ratio); higher = stronger binding preference; the methods of the paper give 50 / 100 / 500 nM protein instead
Method: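 RNA Bind-n-Seq: recombinant GST-tagged IESI-1 RRM domain was incubated at room temperature with a random 40-nt in vitro transcribed RNA library at 250, 500 or 1000 nM protein. Bound RNA was pulled down on glutathione beads and sequenced. R-value is the enrichment of each 6-mer in the bound RNA relative to the input library. Each 6-mer sits inside the random 40-mer context, not as an isolated oligo. Values are replicate 1 only.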

Row | Sequence | RBNS R-value (protein concentration: 250 nM) | RBNS R-value (protein concentration: 500 nM) | RBNS R-value (protein concentration: 1000 nM)
1 | ACUGAC | 1.04 | 1.03 | 1.04
2 | AUGAUA | 1.84 | 2.08 | 1.63
3 | CUCCAC | 1.02 | 0.964 | 0.993
4 | CAUAUA | 0.762 | 0.733 | 0.715
5 | UGGAUU | 0.95 | 0.939 | 0.974
6 | CCACGA | 1.17 | 1.13 | 1.15
7 | CAUUUA | 0.761 | 0.749 | 0.752
8 | AUUCUG | 1.19 | 1.22 | 1.1
9 | GUGAAA | 1.01 | 1.12 | 1.09
10 | GCUGAC | 1.07 | 1.02 | 1.07
11 | AAACGG | 1.06 | 1.07 | 1.08
12 | GAUGGC | 1.85 | 1.82 | 1.48
13 | CCUUGC | 1.16 | 1.03 | 1.09
14 | CACCUC | 1.07 | 1 | 1.05
15 | GCGAAU | 1.01 | 1.07 | 1.04
16 | GUAUCA | 0.785 | 0.812 | 0.852
17 | GAUUGG | 1.37 | 1.37 | 1.25
18 | AAUUUG | 1.08 | 1.18 | 1.11
19 | CACCUG | 1.41 | 1.3 | 1.29
20 | CAUGAA | 0.967 | 1.05 | 1.01
21 | GAUAGU | 1.01 | 1.06 | 1
22 | UUUUUG | 1.18 | 1.26 | 1.16
23 | GAUGCG | 1.41 | 1.42 | 1.31

Row | Sequence | RBNS R-value (protein concentration: 250 nM) | RBNS R-value (protein concentration: 500 nM) | RBNS R-value (protein concentration: 1000 nM)
24 | UGAUGU | 2.5 | 2.78 | 2.1
25 | AGUCAA | 0.859 | 0.93 | 0.933
26 | CAUGUU | 0.853 | 0.856 | 0.878
27 | ACUUGU | 0.921 | 0.923 | 0.962
28 | UUGUCA | 0.891 | 0.887 | 0.9
29 | GAUUUC | 1.71 | 1.74 | 1.52
30 | AGAAAU | 1.09 | 1.29 | 1.16
31 | UGCUAC | 0.931 | 0.87 | 0.895
32 | GAAUAC | 0.992 | 1.04 | 0.993
33 | AUGCGG | 1.02 | 1.01 | 1.01
34 | UAUUGG | 0.864 | 0.848 | 0.873
35 | CUGCGG | 1.03 | 0.975 | 1.05
36 | CUACAU | 0.824 | 0.777 | 0.777
37 | CGAUGA | 1.66 | 1.7 | 1.44
38 | ACCCGA | 1.63 | 1.36 | 1.4
39 | UGCUAU | 0.951 | 0.947 | 0.896
40 | CCUUUA | 0.814 | 0.763 | 0.779
41 | CGAUGC | 1.26 | 1.22 | 1.18
42 | GCCCCU | 1.04 | 0.964 | 1.02
43 | CAGAAC | 1.11 | 1.13 | 1.13
44 | UCCGUC | 0.938 | 0.878 | 0.944
45 | CGAGAA | 1.52 | 1.53 | 1.43
46 | AGAUUU | 1.17 | 1.26 | 1.16

Row | Sequence | RBNS R-value (protein concentration: 250 nM) | RBNS R-value (protein concentration: 500 nM) | RBNS R-value (protein concentration: 1000 nM)
47 | CGGGGU | 1.06 | 1.04 | 1.07
48 | UAAAAC | 0.916 | 1.05 | 0.979
49 | CAUGAU | 2.24 | 2.42 | 1.85
50 | AAUUCA | 0.972 | 1.06 | 0.981
51 | UAGCUA | 0.902 | 0.926 | 0.903
52 | GAUUAG | 1.3 | 1.4 | 1.25
53 | AAAGAU | 1.06 | 1.19 | 1.11
54 | CAUCAC | 0.917 | 0.894 | 0.935
55 | CACGUU | 0.886 | 0.866 | 0.874
56 | CGUGAU | 1.56 | 1.62 | 1.39
57 | GAUUGU | 1.04 | 1.04 | 0.998
58 | GUUCCU | 1.02 | 0.962 | 1.01
59 | GAGAAC | 1.24 | 1.31 | 1.27
60 | CAUGUC | 0.881 | 0.88 | 0.921
61 | CCUGAG | 1.47 | 1.26 | 1.34
62 | AGUCCC | 1.01 | 0.956 | 1.01
63 | UUGAGU | 1 | 1.04 | 1.02
64 | UAUUUA | 0.769 | 0.744 | 0.736
65 | GCCCGC | 1.24 | 1.09 | 1.2
66 | GUAGCC | 1.03 | 0.977 | 1.02
67 | CAUGCA | 0.934 | 0.914 | 0.92
68 | GUAUUG | 0.976 | 0.938 | 0.944
69 | UGACAC | 1.39 | 1.32 | 1.3

Row | Sequence | RBNS R-value (protein concentration: 250 nM) | RBNS R-value (protein concentration: 500 nM) | RBNS R-value (protein concentration: 1000 nM)
70 | UCUGAC | 1.02 | 0.998 | 1.05
71 | UCUGAG | 1.12 | 1.1 | 1.14
72 | CGAUAA | 0.968 | 1.04 | 0.996
73 | CAUUUC | 0.964 | 0.947 | 0.999
74 | GCGGUA | 0.985 | 0.954 | 1
75 | CCGCCA | 1.08 | 0.99 | 1.06
76 | CAUUUG | 1.03 | 1.08 | 1.04
77 | CCUGCG | 1.1 | 1.05 | 1.1
78 | UGGCAU | 1.09 | 1.07 | 1.06
79 | GUCAAG | 0.874 | 0.904 | 0.946
80 | AUGAUU | 2.75 | 3 | 2.19
81 | AACAGG | 0.999 | 1.07 | 1.06
82 | AAUGAG | 1.02 | 1.1 | 1.07
83 | CGAUCG | 0.905 | 0.881 | 0.937
84 | AAAAAC | 1.13 | 1.3 | 1.2
85 | AAUUCC | 1.16 | 1.15 | 1.16
86 | CGCGAU | 1.17 | 1.15 | 1.13
87 | AAAGCU | 0.98 | 1.05 | 1.03
88 | CCGAUG | 1.38 | 1.35 | 1.29
89 | CCUGAU | 1.99 | 2.08 | 1.66
90 | GAUUGC | 1.7 | 1.68 | 1.42
91 | CCUGAA | 1.17 | 1.17 | 1.18
92 | UUAUAA | 0.747 | 0.809 | 0.749
